Assay results reported in PubChem BioAssay (Tox21).
Unmarked numbers belong to inactive results. Inconclusive results are not listed. Where a call stands in place of a potency, no number is given. Active and inactive are the calls of the source. Unless noted, the call rests on the fitted dose curve; in most records, active means well fitted curve in the direction sought with a large enough effect in the repeat runs; inconclusive means weak or mixed curves; inactive means no such curve, though single readings can be large; an effect the other way counts as inactive or inconclusive.

Experiments:
[1] = A CellTox Green Cytotoxicity Assay to monitor cytotoxicity in HepG2 cells - 0 hour (AID 1224882); further: nearly all actives have a fitted effect of over 35% in size; further: potency means the concentration at half of the fitted maximal effect
How it was run: (§1)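 HepG2, 600 cells/well premixed w/ CellTox Green; 5 h settle, 37 C/5% CO2; pintool cpd add (DMSO); 37 C, 40 h; fluorescence read at 0, 8, 16, 24, 32, 40 h.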

[2] = A CellTox Green Cytotoxicity Assay to monitor cytotoxicity in HEK293 cells - 8 hour (AID 1224884); further: nearly all actives have a fitted effect of over 35% in size; further: potency means the concentration at half of the fitted maximal effect
How it was run: (§2)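 Read-out: fluorescence of a cell-impermeant cyanine dye staining DNA of dead cells, proportional to cytotoxicity. HEK293, 600 cells/well with reagent, compound (23 nL DMSO) added after 5 h; reads at 0, 8, 16, 24, 32, 40 h.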

[3] = qHTS RealTime-Glo MT Cell Viability Assay in HEK293 cells - 24 hour (AID 1224886); further: nearly all actives have a fitted effect of over 50% in size; further: potency means the concentration at half of the fitted maximal effect
How it was run: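 Homogeneous bioluminescent viability format in HEK293 cells (600 cells/well). Following 5 h at 37 C/5% CO2, 23 nL compound was pintooled; the signal was measured repeatedly during 40 h incubation.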

[4] = qHTS RealTime-Glo MT Cell Viability Assay in HEK293 cells - 8 hour (AID 1224887); further: nearly all actives have a fitted effect of over 50% in size; further: potency means the concentration at half of the fitted maximal effect
How it was run: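 Luminescence readout at each listed time point; HEK293, 600 cells/well, RealTime-Glo MT reagent added with cells; compounds pinned (23 nL in DMSO) after 5 h at 37 C; continuous culture at 37 C.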

[5] = qHTS RealTime-Glo MT Cell Viability Assay in HepG2 cells - 0 hour (AID 1224889); further: nearly all actives have a fitted effect of over 50% in size; further: potency means the concentration at half of the fitted maximal effect
How it was run: (§3)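 Cell number in HepG2 cultures estimated from NanoLuc luminescence generated by metabolic reduction of a prosubstrate by living cells. The homogeneous, nonlytic format allowed repeated reads at 0, 8, 16, 24, 32 and 40 h of compound exposure.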

[6] = A CellTox Green Cytotoxicity Assay to monitor cytotoxicity in HepG2 cells - 8 hour (AID 1224890); further: nearly all actives have a fitted effect of over 45% in size; further: potency means the concentration at half of the fitted maximal effect
How it was run: as §1

[7] = qHTS assay to identify small molecule antagonists of the estrogen receptor alpha (ER-alpha) signaling pathway using the BG1 cell line in the presence of 0.1 nM 17-beta-estradiol - cell viability counter screen (AID 1259241); further: nearly all actives have a fitted effect of over 40% in size; further: potency means the concentration at half of the fitted maximal effect
How it was run: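 Estradiol-stimulated (0.1 nM) VM7Luc4E2 cells exposed to compounds 22 hr; viability measured by fluorescence of cleaved CellTiter-Fluor substrate after 30 min.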

[8] = qHTS assay to identify small molecule antagonists of the androgen receptor (AR) signaling pathway using the MDA cell line in the presence of 0.5 nM R1881 - cell viability counter screen (AID 1259242); further: nearly all actives have a fitted effect of over 45% in size; further: potency means the concentration at half of the fitted maximal effect
How it was run: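 Live-cell protease fluorescence, CellTiter-Fluor, 30 min at 37C. Cells: MDA-kb2, 3,000/well, preincubated 5 hr. Compounds plus 0.5 nM R1881 final, 16 hr, 37C, 0% CO2.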

[9] = target: Estrogen receptor (Homo sapiens) (UniProt P03372); test: qHTS assay to identify small molecule antagonists of the estrogen receptor alpha (ER-alpha) signaling pathway using the BG1 cell line in the presence of 0.1 nM 17-beta-estradiol (AID 1259244); further: nearly all actives have a fitted effect of over 50% in size; further: potency means the concentration at half of the fitted maximal effect
How it was run: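 Luminescence after ONE-Glo (30 min, room temperature) measured ERE-luciferase activity in VM7Luc4E2 cells treated 22 h with compound and 0.1 nM final 17beta-estradiol as stimulator.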

[10] = qHTS assay to identify small molecule HDAC inhibitors (AID 1259364);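 further: wild-type HCT-116 cells with endogenous class I/II HDAC activity; top concentration of the series differs between compounds; nearly all actives have a fitted effect of over 45% in size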
How it was run: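 HCT-116 (wild type), 1,500 cells/well, overnight; compound 2 hr 37C 5% CO2; HDAC-Glo I/II reagent 30 min RT; luminescence readout.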

[11] = qHTS assay to identify small molecule HDAC inhibitors - cell viability counter screen (AID 1259365)
How it was run: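 After overnight seeding at 1,500 cells per well, wild-type HCT-116 cultures took up compounds in DMSO for 2hr at 37 C. Viable cell content came from luminescence with CellTiter-Glo.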

[12] = qHTS assay to identify small molecule agonists of the sonic hedgehog signaling (Shh) pathway - cell viability counter screen (AID 1259366); further: nearly all actives have a fitted effect of over 50% in size; further: potency means the concentration at half of the fitted maximal effect
How it was run: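 Same-well cytotoxicity read. Gli1-Luc reporter 3T3 cells; compounds 24hr, 37C/5% CO2; CellTiter-Fluor fluorescence.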

[13] = qHTS assay to identify small molecule antagonists of the sonic hedgehog signaling (Shh) pathway - cell viability counter screen (AID 1259367); further: nearly all actives have a fitted effect of over 55% in size; further: potency means the concentration at half of the fitted maximal effect
How it was run: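 Tox21 library chemicals were tested on a Gli1-Luc NIH/3T3 clone (2,000 cells/well) stimulated by conditioned medium; viability was quantified as fluorescence from CellTiter-Fluor reagent added at 23 hr.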

[14] = qHTS assay to identify small molecule agonists of the sonic hedgehog signaling (Shh) pathway (AID 1259368; calls by dose curve;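 further: NIH/3T3-derived 3T3Gli1-Luc cells carrying a stable Gli1-driven firefly luciferase reporter; series mostly up to about 92 µM; nearly all actives have a fitted effect of over 15% in size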)
How it was run: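 Read-out: firefly luciferase luminescence from a Gli1 response element reporter stably integrated in NIH/3T3-derived 3T3Gli1-Luc cells, measured 30 min at room temperature after reagent addition. Compound exposure lasted 24 hr at 37 C, 5% CO2.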

[15] = qHTS assay to identify small molecule antagonists of the sonic hedgehog signaling (Shh) pathway (AID 1259369; calls by dose curve; further: nearly all actives have a fitted effect of over 45% in size; further: potency means the concentration at half of the fitted maximal effect)
How it was run: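 Luminescence readout: firefly Luc under Gli1 response element in 3T3Gli1-Luc cells (NIH/3T3 clone). Antagonist mode, stimulation by conditioned medium; compound exposure 24hr at 37 C, 5% CO2.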

[16] = target: Androgen receptor (Homo sapiens) (UniProt P10275); test: qHTS assay to identify small molecule antagonists of the androgen receptor (AR) signaling pathway using the MDA cell line in the presence of 0.5 nM R1881 (AID 1259243); further: nearly all actives have a fitted effect of over 50% in size
How it was run: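 MDA-kb2, MMTV-luc (AR/GR elements); 3,000 cells/well; cpd + 0.5 nM R1881 final; 16 hr 37C, 0% CO2; ONE-Glo 30 min RT; luminescence.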

[17] = qHTS RealTime-Glo MT Cell Viability Assay in HepG2 cells - 16 hour (AID 1224885); further: nearly all actives have a fitted effect of over 50% in size; further: potency means the concentration at half of the fitted maximal effect
How it was run: as §3

[18] = A CellTox Green Cytotoxicity Assay to monitor cytotoxicity in HEK293 cells - 16 hour (AID 1224888); further: nearly all actives have a fitted effect of over 35% in size; further: potency means the concentration at half of the fitted maximal effect
How it was run: as §2

[19] = A CellTox Green Cytotoxicity Assay to monitor cytotoxicity in HepG2 cells - 32 hour (AID 1224883); further: nearly all actives have a fitted effect of over 50% in size; further: potency means the concentration at half of the fitted maximal effect
How it was run: as §1

[20] = qHTS assay to identify small molecule phospholipidosis (PLD) inducers (AID 1259344; active means well fitted curve in the direction sought with a large enough effect; an effect the other way counts as inactive or inconclusive)
How it was run: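 Image-based: LipidTOX Red pit count/intensity per well and per cell; HepG2, 24 h compound at 37 C, PFA fixation, Hoechst counterstain.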

Estrogen receptor (Homo sapiens), sequence (P03372 whole entry, looked up): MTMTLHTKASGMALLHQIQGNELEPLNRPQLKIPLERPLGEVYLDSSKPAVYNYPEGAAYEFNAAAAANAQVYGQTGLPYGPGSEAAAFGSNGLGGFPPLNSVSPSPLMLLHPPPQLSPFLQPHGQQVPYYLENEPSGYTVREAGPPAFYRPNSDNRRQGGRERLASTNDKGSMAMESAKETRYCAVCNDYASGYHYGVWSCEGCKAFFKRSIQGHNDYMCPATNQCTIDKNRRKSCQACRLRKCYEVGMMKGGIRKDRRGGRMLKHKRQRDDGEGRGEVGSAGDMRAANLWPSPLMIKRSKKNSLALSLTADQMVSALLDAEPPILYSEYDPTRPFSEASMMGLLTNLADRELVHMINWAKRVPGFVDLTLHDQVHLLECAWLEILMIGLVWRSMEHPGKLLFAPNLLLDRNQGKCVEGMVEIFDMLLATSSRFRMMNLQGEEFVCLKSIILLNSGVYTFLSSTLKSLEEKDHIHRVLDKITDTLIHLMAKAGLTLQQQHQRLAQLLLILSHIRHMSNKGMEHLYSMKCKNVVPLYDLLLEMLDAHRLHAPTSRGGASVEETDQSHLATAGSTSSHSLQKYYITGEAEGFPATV
Androgen receptor (Homo sapiens), sequence (P10275 whole entry, looked up): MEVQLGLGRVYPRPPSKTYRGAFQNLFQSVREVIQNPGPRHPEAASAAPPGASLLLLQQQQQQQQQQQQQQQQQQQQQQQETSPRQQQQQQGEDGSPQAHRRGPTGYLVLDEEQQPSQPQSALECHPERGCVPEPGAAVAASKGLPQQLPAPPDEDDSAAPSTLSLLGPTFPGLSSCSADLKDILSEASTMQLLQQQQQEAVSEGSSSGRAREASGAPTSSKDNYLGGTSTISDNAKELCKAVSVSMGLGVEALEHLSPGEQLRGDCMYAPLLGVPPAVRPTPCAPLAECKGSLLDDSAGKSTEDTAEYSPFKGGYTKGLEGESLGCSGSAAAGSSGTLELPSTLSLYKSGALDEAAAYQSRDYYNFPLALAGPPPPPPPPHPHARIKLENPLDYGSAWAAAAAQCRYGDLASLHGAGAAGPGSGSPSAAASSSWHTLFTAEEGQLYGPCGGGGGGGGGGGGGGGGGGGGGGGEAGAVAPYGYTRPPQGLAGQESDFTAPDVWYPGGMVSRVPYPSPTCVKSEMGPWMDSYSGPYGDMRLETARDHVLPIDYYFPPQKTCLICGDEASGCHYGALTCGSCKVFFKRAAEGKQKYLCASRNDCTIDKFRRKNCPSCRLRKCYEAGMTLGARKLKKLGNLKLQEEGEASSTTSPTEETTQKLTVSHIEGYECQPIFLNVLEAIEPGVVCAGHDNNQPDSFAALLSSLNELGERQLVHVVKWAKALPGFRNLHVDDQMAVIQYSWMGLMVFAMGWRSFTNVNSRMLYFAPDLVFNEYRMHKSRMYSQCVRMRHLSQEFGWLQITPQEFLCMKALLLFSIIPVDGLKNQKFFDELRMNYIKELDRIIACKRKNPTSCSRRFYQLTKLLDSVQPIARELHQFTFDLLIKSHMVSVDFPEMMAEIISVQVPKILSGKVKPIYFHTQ

| Structure (SMILES) | Potency [1] | Potency [2] | Potency [3] | Potency [4] | Potency [5] | Potency [6] | Potency [7] | Potency [8] | Potency [9] | Potency [10] | Potency [11] | Potency [12] | Potency [13] | outcome [14] | Potency [15] | Potency [16] | Potency [17] | Potency [18] | Potency [19] | Potency [20] |
| --- | --- | --- | --- | --- | --- | --- | --- | --- | --- | --- | --- | --- | --- | --- | --- | --- | --- | --- | --- | --- |
| O=C(Nc1ccc(S(=O)(=O)N2CCOCC2)cc1)c1cc(Cl)ccc1NS(=O)(=O)c1ccc(Cl)s1 | 21.3 µM (active) | 23.9 µM (active) | inactive | inactive | 9.52 µM (active) | 26.8 µM (active) | inactive | inactive | inactive | inactive | inactive | inactive | inactive | inactive | 26.6 µM (active) | – | – | – | – | – |
| CCCCCCCCCCCCCCCCOS(=O)(=O)O | inactive | 23.9 µM (active) | inactive | inactive | inactive | – | inactive | inactive | inactive | inactive | inactive | inactive | inactive | inactive | – | inactive | – | – | – | – |
| CCCNCC(O)COc1ccccc1C(=O)CCc1ccccc1 (stereo unspecified) | inactive | inactive | 2.13 µM (active) | 2.13 µM (active) | inactive | inactive | inactive | inactive | – | inactive | inactive | – | inactive | inactive | 4.73 µM (active) | – | inactive | inactive | – | – |
| CCN(CC)CCNc1ccc(CNC=O)c2sc3ccc(OC)cc3c(=O)c12 | inactive | inactive | 19.5 µM (active) | 34.7 µM (active) | – | inactive | 4.33 µM (active) | – | inactive | inactive | inactive | inactive | inactive | inactive | – | – | 21.9 µM (active) | inactive | – | – |
| CN1CCC(N(Cc2cccs2)c2ccccc2)CC1 | – | 19 µM (active) | inactive | inactive | inactive | – | inactive | inactive | inactive | inactive | inactive | inactive | – | inactive | – | – | inactive | 19 µM (active) | 21.3 µM (active) | – |
| COc1cc(C(=O)OCCCN2CCCN(CCCOC(=O)c3cc(OC)c(OC)c(OC)c3)CC2)cc(OC)c1OC | inactive | – | 8.49 µM (active) | 9.52 µM (active) | inactive | inactive | – | inactive | 13.3 µM (active) | inactive | inactive | 6.68 µM (active) | 10.6 µM (active) | inactive | 6.68 µM (active) | – | – | inactive | 21.3 µM (active) | inactive |
| CCCCCCOC(=O)NC(=N)c1ccc(NCc2nc3cc(C(=O)N(CCC(=O)OCC)c4ccccn4)ccc3n2C)cc1 | inactive | – | 9.52 µM (active) | 9.52 µM (active) | inactive | inactive | – | 26.6 µM (active) | 23.7 µM (active) | – | inactive | – | – | inactive | 1.19 µM (active) | – | – | inactive | 23.9 µM (active) | – |
| CC(=O)c1ccc2c(c1)N(CCCN(C)C)c1ccccc1S2 | inactive | inactive | inactive | inactive | inactive | inactive | – | inactive | inactive | – | inactive | – | – | inactive | inactive | – | inactive | inactive | – | – |
| CCCCCCCCCCCCCCCCCCOS(=O)(=O)O | inactive | – | – | inactive | inactive | – | inactive | inactive | – | inactive | inactive | inactive | inactive | inactive | inactive | – | inactive | – | – | – |
| O=C(NCC1CN(c2ccc(N3CCOCC3=O)cc2)C(=O)O1)c1ccc(Cl)s1 (stereo unspecified) | – | – | inactive | inactive | inactive | – | inactive | inactive | – | – | inactive | inactive | inactive | inactive | inactive | – | inactive | inactive | – | – |
| c1ccc(C(O[C@H]2CCCN(CCc3ccc4c(c3)OCO4)C2)c2ccccc2)cc1 | inactive | inactive | – | inactive | inactive | – | – | inactive | inactive | inactive | inactive | inactive | – | inactive | – | – | inactive | inactive | – | – |
| CCOCC(O)COc1ccc(NC(=O)CC[S+](C)C)cc1 (stereo unspecified) | inactive | – | inactive | inactive | inactive | inactive | inactive | inactive | inactive | inactive | inactive | inactive | inactive | inactive | inactive | – | – | inactive | inactive | – |
| CC(C)=CCC/C(C)=C/CC/C(C)=C/CO | inactive | inactive | – | – | inactive | – | inactive | inactive | – | inactive | inactive | inactive | inactive | inactive | – | – | inactive | – | – | – |
| COc1ccc(-c2nc3ccc(C4=NNC(=O)CC4C)cc3[nH]2)cc1 (stereo unspecified) | inactive | inactive | 9.52 µM (active) | – | inactive | inactive | inactive | inactive | inactive | – | inactive | inactive | – | inactive | – | inactive | inactive | inactive | – | inactive |
| CCCCCCCCCCCCCCOS(=O)(=O)O | inactive | – | inactive | inactive | inactive | – | inactive | inactive | inactive | inactive | inactive | inactive | inactive | inactive | inactive | – | – | 43.6 µM (active) | 38.9 µM (active) | – |
